Screening results (PubChem BioAssay)
Shown is part of a subset that was picked to be rich in hits.
GPT2 inhibitor – GPT2 alanine aminotransferase inhibition | Q8TD30 | Recombinant GPT2, coupled pyruvate oxidase/HRP Amplex Red fluorescence | Potency, µM (doses to about 57.7 µM), hits mostly inhibitors | actives 0.25% (n = 100,000) | AID 1671188; active = well fitted inhibition curve with a large enough effect; inconclusive = small, poorly fitted or top-dose-only effect; also: nearly all actives have a fitted effect of over 60% in size
Target sequence (Q8TD30 whole entry, looked up): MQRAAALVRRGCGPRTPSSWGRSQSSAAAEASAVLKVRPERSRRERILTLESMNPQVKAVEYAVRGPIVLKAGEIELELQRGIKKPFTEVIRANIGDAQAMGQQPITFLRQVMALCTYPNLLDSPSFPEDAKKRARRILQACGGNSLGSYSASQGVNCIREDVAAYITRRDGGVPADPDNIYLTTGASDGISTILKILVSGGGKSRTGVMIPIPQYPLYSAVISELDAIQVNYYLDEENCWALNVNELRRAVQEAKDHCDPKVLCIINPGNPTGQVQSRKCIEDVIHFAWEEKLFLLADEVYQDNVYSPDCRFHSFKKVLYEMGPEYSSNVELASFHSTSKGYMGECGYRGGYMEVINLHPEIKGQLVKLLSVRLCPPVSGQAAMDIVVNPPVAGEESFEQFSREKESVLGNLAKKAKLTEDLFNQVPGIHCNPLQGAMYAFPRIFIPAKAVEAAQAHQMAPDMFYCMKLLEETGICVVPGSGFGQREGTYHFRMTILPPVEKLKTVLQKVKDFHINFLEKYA
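Inhibition is scored from Amplex Red fluorescence generated when pyruvate oxidase and HRP act on pyruvate released by GPT2. Reactions contain 10ng/uL enzyme, 250uM a-KG and 2mM L-alanine and run 30 min at room temperature.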
NPR1 antag – antagonists of human natriuretic peptide receptor Npr1. HEK293 hNpr1 GloSensor cGMP, ANP-stimulated luminescence. Potency, µM (highest dose often 46.3 µM), usual class: inhibitors. actives 1.6% (n = 76,000). AID 1347048; also: nearly all actives have a fitted effect of over 60% in size
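HEK293 cells stably expressing human Npr1 and cGMP GloSensor pGS-40F, loaded 2 h with 2% GloSensor reagent, given compound 30 min at room temperature. Luminescence read before and 20 min after 0.1 nM hNppA.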
NPR1 antag cnf – hNpr1 antagonism, confirmation assay. Potency, µM (series often up to 57.6 µM), actives largely listed as inhibitors. AID 1347044. actives 76% (n = 1,400). HEK293 hNpr1 cGMP GloSensor luminescence, ANP-stimulated. shares compounds with NPR1 antag; also: nearly all actives have a fitted effect of over 70% in size
Npr2 selectivity – antagonizes human Npr2, subtype selectivity check; Potency, µM (series often up to 57.6 µM), actives largely listed as inhibitors; shares compounds with NPR1 antag; actives 67% (n = 1,400); AID 1347046; HEK293 hNpr2 GloSensor cGMP luminescence, CNP-stimulated; also: nearly all actives have a fitted effect of over 70% in size
FLuc inh counter – counter-screen for Npr1 antagonists: firefly luciferase inhibitors | Potency, µM (highest dose often 57.6 µM), most hits filed as inhibitors | purified FLuc enzyme, luminescence, Km substrate | actives 0.7% (n = 1,400) | shares compounds with NPR1 antag; active = well fitted inhibition curve with a large enough effect; inconclusive = small, poorly fitted or top-dose-only effect
GloSensor ctrl – control cell line activity, Npr1 antagonist counter-screen. shares compounds with NPR1 antag. HEK293 GloSensor cGMP, SNP-stimulated, luminescence. Potency, µM (top dose mostly 57.6 µM), hits mostly inhibitors. actives 69% (n = 1,400); also: nearly all actives have a fitted effect of over 70% in size
Each line names hits and unclear results; the compound was inactive in the other large screens (follow-up assays come after a bar, where shown). Unless noted, calls follow the shape of the full dose curve.

COC[C@@H]1CN(Cc2ccc(OC)c(OC)c2)C[C@H]1c1ccncc1	none
CCCCOc1ccc(C(=O)CCN2CCCCC2)cc1	none (no result: NPR1 antag)
COC(=O)C1=CN(CC(=O)Nc2ccccc2C(F)(F)F)S(=O)(=O)N=C1C	none
Cc1cccc2c1nc1n2[C@@H](CNCc2ccc(S(C)(=O)=O)cc2)COC1	NPR1 antag 25.1µM | NPR1 antag cnf 31.4µM | Npr2 selectivity 35.3µM | FLuc inh counter inactive | GloSensor ctrl 22.2µM
CC(C)C(=O)NCC1CN(Cc2ccccc2)C(=O)c2c(ccnc2-c2ccc(OCC(=O)O)cc2)O1 (stereo not drawn)	NPR1 antag 5.62µM | NPR1 antag cnf 5.44µM | Npr2 selectivity 6.11µM | FLuc inh counter inactive | GloSensor ctrl 4.85µM
COc1ccc(S(=O)(=O)NC[C@H]2COCc3nc4c(C)cccc4n32)cc1	NPR1 antag 25.1µM | NPR1 antag cnf 17.7µM | Npr2 selectivity 22.2µM | FLuc inh counter inactive | GloSensor ctrl 14µM
Cc1cc(=O)n(CC(=O)Nc2cc(Cl)ccc2C)c(N(C)Cc2ccccc2)n1	none
Cc1cc(=O)n(CC(=O)Nc2ccc(Br)cc2F)c(N(C)Cc2ccccc2)n1	NPR1 antag inconclusive | NPR1 antag cnf 21.7µM | Npr2 selectivity 19.3µM | FLuc inh counter inactive | GloSensor ctrl 19.3µM
O=C(O)COc1ccc(-c2nccc3c2C(=O)N(Cc2cccc(C(F)(F)F)c2)CC(CNC(=O)C2CCOCC2)O3)cc1 (stereo not drawn)	NPR1 antag inconclusive | NPR1 antag cnf 8.62µM | Npr2 selectivity inconclusive | FLuc inh counter inactive | GloSensor ctrl 5.44µM
COCCn1c(=O)c(C(=O)NCCc2ccccc2F)nc2cccnc21	none (no result: NPR1 antag)
CCNC(=O)N1CCC(Oc2ccc(-c3noc(-c4ccccc4)n3)cc2)C1 (stereo not drawn)	none (no result: NPR1 antag)
COc1ccc(-c2cc(C[C@@H]3CC[C@H](O)[C@@H](CNCc4cccc(OC)c4)O3)no2)cc1	NPR1 antag inconclusive
Cc1noc(-c2ccc3c(c2)OCO3)c1C(=O)NCCSCc1ccccc1	none
Cc1noc(C)c1[S+](=O)([O-])N1CCc2nc(C(C)C)nc(-c3ccc(Cl)cc3)c2C1	none
Cc1cc(=O)n(CC(=O)Nc2ccc(C)c(F)c2)c(N(C)Cc2ccccc2)n1	NPR1 antag inconclusive
Cc1ccccc1S(=O)(=O)N1CCC(n2cnnc2-c2ccccc2)CC1	none
COc1cncc(Nc2ncc(-c3c(C)noc3C)c3c2OCC3)c1	none
CC(C)(C)c1ccc(C(=O)N2CCC(c3n[nH]c(=O)n3Cc3ccc(F)cc3)CC2)cc1	NPR1 antag 11.2µM | NPR1 antag cnf 24.3µM | Npr2 selectivity 21.7µM | FLuc inh counter inactive | GloSensor ctrl 21.7µM
CN(C)C[C@@H]1CN(C2CCOCC2)C[C@H]1NC(=O)c1cn(C)cn1	none
COC(=O)[C@@H]1C[C@H](NS(=O)(=O)c2cc(OC)ccc2OC)CN1C	none
COCc1nc(-c2ccc(OC3CN(C(=O)c4cccc(OC)c4)C3)cc2)no1	NPR1 antag inconclusive
COC[C@@H]1CN(Cc2c(OC)cccc2OC)C[C@H]1c1ccncc1	NPR1 antag 6.31µM | NPR1 antag cnf 15.3µM | Npr2 selectivity 15.3µM | FLuc inh counter inactive | GloSensor ctrl 13.7µM
Cc1ccc(S(=O)(=O)N2CCC(n3cnnc3-c3ccccc3)CC2)c(C)c1	none | NPR1 antag cnf inconclusive | Npr2 selectivity inconclusive | FLuc inh counter inactive | GloSensor ctrl inactive
c1cncc(-c2cc(-c3cccc4cc[nH]c34)cn3cncc23)c1	GPT2 inhibitor inconclusive
COc1cccc(CC(=O)N2CCN(C(=O)c3nnn4c3COC(c3ccc(Cl)cc3)C4)CC2)c1 (stereo not drawn)	NPR1 antag 11.2µM | NPR1 antag cnf 24.3µM | Npr2 selectivity 24.3µM | FLuc inh counter inactive | GloSensor ctrl 21.7µM
COc1ccccc1Nc1ccnc(N2CCCC(C(=O)NC(C)c3ccc(F)cc3)C2)n1 (stereo not drawn)	none (no result: NPR1 antag)
COc1ccc(NC(=O)Cn2c(N(C)Cc3ccccc3)nc(C)cc2=O)cc1OC	NPR1 antag 4.47µM | NPR1 antag cnf 6.85µM | Npr2 selectivity 10.9µM | FLuc inh counter inactive | GloSensor ctrl 7.69µM
